Screening data deposited in PubChem by National Center for Advancing Translational Sciences (NCATS).
TSHR agonist – TSH receptor (human) agonism. HEK293-CNG-TSHR cells (CNG channel as cAMP sensor), membrane potential dye, cAMP. Potency, µM (series often up to 57.1 µM), actives largely listed as activators. P16473. 73,000 compounds, 0.48% hits; active means well fitted activation curve with a large enough effect in the main read-out, with a control signal flat, not every such curve was filed as active; inconclusive means small, poorly fitted or top-dose-only effect, or a change in a side signal; inactive means no such curve, though single readings can be large or run the other way; reference of the percent scale not stated here;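 further: the control signal comes from parental cells without the receptor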
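HEK 293 cells stably expressing TSHR and a modified CNG channel, with CNG-only parental cells as counterscreen, were preloaded 60 min at room temperature with membrane potential dye containing 100 uM RO 20-1724. Compound exposure was 30 min, and depolarization was read as fluorescence at 590 nm.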
Bst PK mod – modulators of Bacillus stearothermophilus pyruvate kinase. purified pyruvate kinase, luminescence ATP production; ribose 5-phosphate activator present at AC10. Potency, µM. 51,000 compounds, 1.2% hits. AID 361; in the data active means potency below about 11 µM; inconclusive means mostly about 12 µM to 25 µM;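 the screen sought inhibitors and activators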
HEK293 cAMP cs – parental HEK293 cAMP activation (counter-screen); parental HEK293 CNG cAMP sensor, membrane potential fluorescence; Potency, µM (titrated, usually from 57.1 µM), hits mostly activators; 73,000 compounds, 2.5% hits; AID 938; further: nearly all actives have a fitted effect of over 55% in size
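Parental HEK 293 cells stably expressing a modified CNG channel (no TSHR) report cAMP rise as membrane depolarization. Membrane potential dye with 100 uM RO 20-1724 was loaded for 60 min at room temperature, then compound added for 30 min; fluorescence read at 590 nm.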
GBA mod – alters purified human glucocerebrosidase activity; purified enzyme, resorufin glucoside fluorescence (screen aimed at inhibitors), 20 min; Potency, µM; 48,000 compounds, 1.1% hits; in the data active means potency below about 15 µM; inconclusive means mostly about 16 µM to 33 µM;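 further: the screen sought inhibitors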
Target sequence (P04062 whole entry, looked up): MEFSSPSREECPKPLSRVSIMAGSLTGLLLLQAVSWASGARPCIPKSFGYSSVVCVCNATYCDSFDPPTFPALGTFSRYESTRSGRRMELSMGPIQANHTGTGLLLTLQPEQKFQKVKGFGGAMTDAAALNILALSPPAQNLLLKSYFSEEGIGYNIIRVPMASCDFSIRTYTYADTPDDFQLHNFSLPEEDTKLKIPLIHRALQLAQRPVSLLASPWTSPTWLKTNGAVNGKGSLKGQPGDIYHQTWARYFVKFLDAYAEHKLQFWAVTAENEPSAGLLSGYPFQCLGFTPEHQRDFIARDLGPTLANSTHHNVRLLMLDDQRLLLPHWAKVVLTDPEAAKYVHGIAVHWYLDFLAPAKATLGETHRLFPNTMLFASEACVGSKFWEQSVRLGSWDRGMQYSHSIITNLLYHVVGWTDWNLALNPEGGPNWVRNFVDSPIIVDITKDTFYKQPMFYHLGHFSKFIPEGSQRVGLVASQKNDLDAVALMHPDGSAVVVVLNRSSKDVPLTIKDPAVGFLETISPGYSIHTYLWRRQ
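Normal human glucocerebrosidase (0.2 nM final) was assayed with resorufin β-D-glucopyranoside (30 uM final) in 50mM citric acid/KH2PO4, 10mM sodium taurocholate, 0.01% tween-20, pH 5.9. Compounds were titrated; fluorescence (Ex 548, Em 600) read after 20 min at RT.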
HEK293 cAMP cnt – raises cAMP in parental HEK293 cells lacking TSH receptor; shares compounds with TSHR agonist; parental HEK293 CNG biosensor, cAMP membrane potential fluorescence; activity change, negative = inhibition, % at 32.9 µM; 150 tested, under 10 active
A number is an active result; - = inactive; ? = inconclusive; . = not tested or not shown; [ ] = another dose, or the depositor's remark. Shown are actives, neighbours in structure and some others; about 4% of the full set was active somewhere. Unless noted, the call rests on the fitted dose curve; in most records, active means well fitted curve in the direction sought with a large enough effect; inconclusive means small, poorly fitted or top-dose-only effect, or another doubt; inactive means no such curve, though single readings can be large; an effect the other way counts as inactive or inconclusive.

SMILES	TSHR agonist	Bst PK mod	HEK293 cAMP cs	GBA mod	HEK293 cAMP cnt
COc1ccc(C(=O)N(Cc2ccco2)Cc2cccs2)c(O)c1	2.51µM	-	-	-	-
c1ccc(-n2cnc3cc(NCc4ccncc4)ccc32)cc1	-	.	-	-	-
C=C1C=C(Br)C2(OCCCO2)[C@H]2OC12 (stereo partly specified)	-[11.4 µM]	.	-[11.4 µM]	.	.
O=C(CN(c1ccc2c(c1)OCCO2)S(=O)(=O)c1ccccc1)NCc1ccco1	25.1µM	-	-	-	-
COc1cccc(-c2nc(NCCN3CCOCC3)c3ccccc3n2)c1	-	.	-	.	.
O=C(CN(Cc1ccc(F)cc1)S(=O)(=O)c1ccccc1)N1CCCCC1	25.1µM	.	-	.	-
COc1ccc(C2Nc3ccccc3C(=O)N2Cc2ccco2)cc1COc1ccc(NC(C)=O)cc1 (stereo unspecified)	0.631µM	-	-	-	-
COc1cccc(C2CC(c3ccccc3OC)n3nc(N)nc3N2)c1 (stereo unspecified)	-	.	-	.	-
CN(Cc1ccco1)C(=O)Cn1c(=O)oc2cc(S(=O)(=O)NCc3ccccc3)ccc21	25.1µM	.	-	.	-
Cc1ccc(C(C)C)c(OCC(=O)Nc2ccc(N3CCN(S(C)(=O)=O)CC3)cc2)c1	-	-	-	-	-
NC1=C(O)C(=O)[C@H](c2c[nH]c3ccc(OCc4ccccc4)cc23)O1	-[11.4 µM]	.	-[11.4 µM]	.	.
CCCC12CN3CC(C)(CN(C1)C3c1ccc(OC)cc1)C2=O (stereo unspecified)	-	-	-	.	.
Cc1cc(CNC(=O)[C@@H]2C[C@H]2[C@@H](NP(=O)(c2ccccc2)c2ccccc2)c2ccccc2)nn1C	-	.	-	.	.
Cc1nn(C)c(C)c1S(=O)(=O)N(CC(=O)Nc1nccs1)c1ccc(C(C)C)cc1	7.94µM	.	-	.	-
Cc1cc(=O)oc2cc(O)cc(O)c12	?	.	-	.	.
Cc1ccc2nc(SCC(=O)O)nc(C)c2c1	-	-	-	-	-
O=C1C2C3CCCC3=C3CCCC3C2C(=O)N1c1ccc(Cl)cc1 (stereo unspecified)	3.16µM	-	-	-	-
CC(=O)c1ccc(N2C(=O)C3C(C2=O)C(C(=O)c2ccc(Cl)cc2)N2CCCC32)cc1 (stereo unspecified)	-	-	-	-	.
CC(C)[C@]1(Cl)CC[C@@H]2[C@]3(C)CCC[C@@](C)(C(=O)O)[C@H]3C[C@H](Cl)[C@@]2(Cl)[C@H]1Cl	-[11.4 µM]	.	-[11.4 µM]	.	.
O=c1c2ccccc2oc2cc(O)c([C@@H]3COC[C@@H](CO)[C@@H](O)[C@@H](O)[C@H]3O)c(O)c12	-	.	-	.	.
Cc1ccccc1-c1nc(CN2CCC(C(=O)N3CCN(c4ccccn4)CC3)CC2)c(C)o1	-	.	-	.	-
C[N+](C)(C)CC(=O)N/N=C\c1ccncc1	-[11.4 µM]	.	-[11.4 µM]	.	.
O=C(c1ccc(Br)o1)N(Cc1ccccc1)c1ccccn1	?	.	?	.	-
O=C1CN2CCN(CC2)CC(=O)Nc2ccc(cc2)S(=O)(=O)c2ccc(cc2)NC(=O)CN2CCN(CC2)CC(=O)Nc2ccc(cc2)S(=O)(=O)c2ccc(cc2)N1	-[11.4 µM]	.	-[11.4 µM]	.	.
CS(=O)(=O)N1CCN(C(=O)c2cc(-c3cccs3)nc3ccccc23)CC1	20µM	.	-	-	-
SMILES	TSHR agonist	Bst PK mod	HEK293 cAMP cs	GBA mod	HEK293 cAMP cnt
COc1cc(/C=N/n2c(SC)nnc(C(C)(C)C)c2=O)ccc1O	-	.	-	.	-
O=c1c2ccccc2nc(-c2ccco2)n1/N=C/c1ccco1	-	-	-	-	.
O=C(O)c1ccccc1NCn1c(=S)sc2ccccc21	-[11.4 µM]	.	-[11.4 µM]	.	.
Cc1ccc(N(CC(=O)NCc2ccco2)S(=O)(=O)c2ccccc2)cc1	?	.	?	.	-
COc1cccc(C2CC(c3ccccc3C)n3nc(N)nc3N2)c1 (stereo unspecified)	-	.	-	.	.
Cn1c(=O)c2[nH]c(CS(=O)(=O)Cc3nc4c([nH]3)c(=O)n(C)c(=O)n4C)nc2n(C)c1=O	-[11.4 µM]	.	-[11.4 µM]	.	.
Cc1onc(-c2ccccc2)c1C(=O)N1CCCSC1=Nc1ccccc1	?	-	?	.	-
CN1CCN(c2ncc3nc(-c4cn(C)c5ccccc45)c(=O)n(-c4ccccc4)c3n2)CC1	-	.	-	.	.
COc1ccc(OC)c(-c2cc(C(=O)N3CCN(c4ncccn4)CC3)c3ccccc3n2)c1	-	-	-	-	.
Brc1ccc(Oc2nnnn2-c2ccccc2)cc1	25.1µM	.	-	.	-
Cc1oc2c(CN3CCOCC3)c(O)ccc2c(=O)c1-c1ccccc1	-	-	-	-	-
Cc1occc1-c1nnc(SCC(=O)NCc2ccc3c(c2)OCO3)n1CC(C)C	15.8µM	-	-	-	-
Cc1cc(SCNC(=O)c2ccccc2)ncn1	-	.	-	.	-
